Screening data deposited in PubChem BioAssay by National Center for Advancing Translational Sciences (NCATS).
RORg inh = qHTS for inhibitors of ROR gamma transcriptional activity. Nuclear receptor ROR-gamma (Mus musculus), P51450. Drosophila S2 Gal4-RORgamma UAS-luciferase reporter, 20 h. Potency, µM (series often up to 53.6 µM), usual class: inhibitors. 310,000 compounds, 5.4% hits. AID 2551, 2010; note: nearly all actives have a fitted effect of over 60% in size
Target sequence (P51450 whole entry, looked up, the tested form may be a part): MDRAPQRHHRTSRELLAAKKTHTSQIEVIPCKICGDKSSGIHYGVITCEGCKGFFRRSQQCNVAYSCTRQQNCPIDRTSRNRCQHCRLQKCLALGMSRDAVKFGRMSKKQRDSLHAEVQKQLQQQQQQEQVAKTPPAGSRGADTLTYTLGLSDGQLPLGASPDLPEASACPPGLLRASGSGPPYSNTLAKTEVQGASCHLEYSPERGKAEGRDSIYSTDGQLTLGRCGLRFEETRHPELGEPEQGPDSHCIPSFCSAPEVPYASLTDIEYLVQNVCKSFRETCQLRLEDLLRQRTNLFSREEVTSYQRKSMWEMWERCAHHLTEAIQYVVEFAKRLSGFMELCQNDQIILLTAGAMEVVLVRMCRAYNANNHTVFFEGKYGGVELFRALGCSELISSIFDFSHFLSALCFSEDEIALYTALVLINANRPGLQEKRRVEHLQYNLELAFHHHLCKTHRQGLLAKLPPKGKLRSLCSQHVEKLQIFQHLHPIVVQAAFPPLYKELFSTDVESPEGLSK
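In this cell-based reporter format, copper sulfate (700 uM final) drives Gal4–ROR gamma fusion expression from a metallothionein promoter in Drosophila Schneider cells; compounds preincubated 1 hr, reporter read after 20 hr at ambient temperature.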
LDHA block = qHTS assay for inhibitors of human lactate dehydrogenase; L-lactate dehydrogenase A chain (Homo sapiens), P00338; purified LDHA, NADH/diaphorase-resazurin fluorescence; hits give low values; activity change, % (values are at about 110 or 230 µM); 480,000 compounds, 0.15% hits; in the data active = activity change below about -30%; inconclusive = mostly about -25% to -30%
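Human LDH5 at 2 nM final in Tris HCl pH 7.4 with 0.06 mM NADH and 0.2 mM pyruvate, reacted 5 minutes at room temperature. Remaining NADH coupled via diaphorase/resazurin; resorufin fluorescence read at 0 and 20 minutes, normalized to enzyme-free and DMSO wells.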
IL1B secr inh = qHTS for Inhibitors of Inflammasome Signaling: IL-1-beta AlphaLISA Primary Screen; THP-1 LPS/ATP IL-1B secretion, AlphaLISA, 16 h; hits give low values; 360,000 compounds, 4.7% hits; activity change, % at 57.5 µM; in the data active = activity change below about -50%; inconclusive = mostly about -30% to -49%
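THP-1 cells pretreated 1 hr with compounds (up to 57.5 uM final), then stimulated with LPS (250 ng/mL final) plus ATP (1.25 mM final); secreted IL-1B measured by AlphaLISA after 16 hr, decreased signal indicating inhibition.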
TDP1 cell noCPT = qHTS for Inhibitors of human tyrosyl-DNA phosphodiesterase 1 (TDP1): qHTS in cells in absence of CPT; 420,000 compounds, 15% hits; Potency, µM (series often up to 46.2 µM), most hits filed as inhibitors; DT40 Tdp1-/- hTDP1 cells, no CPT, ATP luminescence, 48 h; note: nearly all actives have a fitted effect of over 55% in size
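Cells were dispensed at 400 per well, compounds added by pin tool, plates incubated ≥48 hr at 37 °C, then CellTiter-Glo added for 30 min at room temperature before luminescence reading. Line: DT40 Tdp1-/- complemented with hTDP1; camptothecin omitted.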
DT40 TDP1 CPT = qHTS for Inhibitors of human tyrosyl-DNA phosphodiesterase 1 (TDP1): qHTS in cells in presence of CPT; AID 686979, 2013; Potency, µM (top dose mostly 46.2 µM), most hits filed as inhibitors; 420,000 compounds, 12% hits; chicken DT40 Tdp1-/-;hTDP1 cells + 20 nM CPT, ATP luminescence, 48 h; note: nearly all actives have a fitted effect of over 55% in size
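Chicken DT40 Tdp1-/- cells stably complemented with human TDP1 were seeded at 400 cells/well in medium containing 20 nM camptothecin, exposed to pin-transferred compounds, and grown at 37 °C for at least 48 hr. Viability was read as ATP luminescence.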
VP16 counter = VP16 counterscreen qHTS for inhibitors of ROR gamma transcriptional activity. Drosophila S2 Gal4-VP16 UAS-luciferase, luminescence, 20 h. Potency, µM (titrated, usually from 53.6 µM), actives largely listed as inhibitors. 310,000 compounds, 3.5% hits;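 note: Gal4-VP16 expression switched on by copper sulfate through the metallothionein promoter; nearly all actives have a fitted effect of over 50% in size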
Numbers stand for hits; . = inactive; ? = inconclusive; / = no result given; [ ] = remark or other dose. A selection: hits, their analogues and other compounds. The true share with any hit is near 18%. Unless noted, calls come from the whole dose curve; as a rule, active = well fitted curve in the direction sought with a large enough effect; inconclusive = small, poorly fitted or top-dose-only effect, or another doubt; inactive = no such curve, though single readings can be large; an effect the other way counts as inactive or inconclusive.

SMILES | RORg inh | LDHA block | IL1B secr inh | TDP1 cell noCPT | DT40 TDP1 CPT | VP16 counter
O=[N+]([O-])c1cc([N+](=O)[O-])c2c(=Nc3ccccc3)n(-c3ccccc3)n(O)c2c1 | 13µM | . | . | 10µM | 3.3µM | ?
COc1ccc(NC(=O)C(=O)NCC2(c3ccccc3)CCCC2)c(OC)c1 | / | . | / | ? | ? | /
O=C(c1c(F)cccc1F)N(C1CCCCC1)C1CCCCC1 | . | . | . | 18.4µM | ? | .
O=C(c1ccco1)N1CCN(C(=O)c2ccc(-c3ccc([N+](=O)[O-])cc3)o2)CC1 | / | . | . | ? | 23.1µM | /
COc1ccc(-c2n[nH]c(C)c2-c2cc(OC)ccc2O)cc1 | . | . | . | ? | ? | .
CC(=O)c1cccc(NC(=O)C2CCCN(c3nnc(-n4cccc4)s3)C2)c1 (stereo unspecified) | / | . | / | 16µM | ? | /
CNC(=O)N(O)C1N(/N=C/c2ccc(N(C)C)cc2)C(=S)SC1(C)C (stereo unspecified) | . | . | . | . | . | .
O=C(CSc1nnnn1C1CCCC1)c1ccc2ccccc2c1 | / | . | / | / | / | /
O=C(c1ccc(C(F)(F)F)cc1)C1CCCN(C(=O)CCc2ccncc2)C1 (stereo unspecified) | ? | . | . | 6.5µM | 8.2µM | .
CCc1nc2ccc(C(=O)NCc3ccccc3OC)cn2c1N(C)Cc1ccc(OC)cc1 | / | . | -52 | 21µM | 16µM | /
Cc1ccc(-c2cnc(SCC(=O)Nc3cccc(F)c3)o2)cc1C | / | . | / | / | / | /
COc1ccccc1C(=O)Nc1nnc(SCc2cc(=O)c3ccccc3[nH]2)s1 | / | . | / | 15µM | 15µM | /
CCOC(=O)N1CCC(NC(=O)CCC(=O)N2CC(C)Oc3ccc(C)cc32)CC1 (stereo unspecified) | . | . | . | ? | ? | .
CCOc1ccc(C2C=C(c3ccc(F)cc3)Nc3ncnn32)cc1 (stereo unspecified) | 13µM | . | . | ? | . | ?
Cc1[nH]c(=O)c(C#N)c(C)c1Cc1ccc(Cl)cc1Cl | . | . | . | . | . | .
COc1ccc(S(=O)(=O)Nc2ccc3c(c2)CCCN3S(=O)(=O)c2ccc(C)cc2)cc1F | / | . | / | 21µM | ? | /
CCOC(=O)c1ccc(NC(=O)c2nc(S(=O)(=O)Cc3ccccc3)ncc2Cl)cc1 | 7.94µM | . | -104.7 | 1.3µM | 0.461µM | 4.47µM
Cc1cc(C)cc(NC2=C(N)C(=O)c3ccccc3C2=O)c1 | . | . | . | . | ? | .
Cc1cc(=O)[nH]c(N/N=C/c2ccc(-c3ccc(F)cc3)o2)n1 | . | . | . | 13µM | 9.2µM | .
Cc1ccc(C(=O)NCC#N)cc1 | . | . | . | ? | ? | .
CC(=O)Nc1ccc2nc(-c3cccn3C)[nH]c2c1 | . | . | . | . | . | ?
Cc1c(C(=O)OCc2ccccc2)[nH]c2c1C(=O)CC(c1ccc(C(C)(C)C)cc1)C2 (stereo unspecified) | / | . | / | 18.4µM | ? | /
CN1CCN(S(=O)(=O)c2cccc(C(=O)Nc3cccc4cccnc34)c2)CC1 | / | . | / | / | / | /
Cc1ccc(C(=O)NC(=S)NNS(=O)(=O)c2ccccc2)cc1 | 3.2µM | . | . | . | . | 14µM
CCc1ccc2c(COC(=O)c3cc(S(=O)(=O)N(C)C)ccc3NCCO)cc(=O)oc2c1 | / | . | / | / | / | /
SMILES | RORg inh | LDHA block | IL1B secr inh | TDP1 cell noCPT | DT40 TDP1 CPT | VP16 counter
CC1(C)CC(=O)C2=C(C1)N1CCc3cc4c(cc3C1=CC2c1ccc(F)cc1)OCCCO4 (stereo unspecified) | / | . | / | / | / | /
Cc1cccc(OCCNC(=O)c2ccc(Cl)c(S(=O)(=O)NCc3cccnc3)c2)c1 | / | . | . | 2.59µM | 3.66µM | /
Cc1ccc(C)c(S(=O)(=O)Nc2ccc3oc(C)nc3c2)c1 | / | . | / | / | / | /
COc1ccc(C(=O)NCCOc2cccc(OC)c2)cc1 | ? | . | . | ? | . | .[10 µM]
CC(=O)N(C(C)=O)c1ncnc2c1c(-c1ccc(Cl)cc1)nn2C(C)(C)C | 11µM | -48 | -83 | 18µM | ? | .
Oc1ccc(-c2csc(Nc3ccccn3)n2)cc1 | . | . | -73 | ? | ? | .
CCn1c(SCc2ccccc2Cl)nc2nc3c(cc2c1=O)CCCC3 | 11.2µM | . | ? | 23.1µM | 16.4µM | ?
CC(=O)Nc1ccc(NC(=O)C(C)On2nnc3ccc(Cl)cc32)cc1 (stereo unspecified) | / | . | / | / | / | /
COc1ccc(-n2nc([N+](=O)[O-])c(=NCCc3ccccc3)n2O)cc1 | .[10 µM] | . | . | ? | 16µM | .
O=C(/C=C(\O)c1ccccc1)c1ccccc1O | 4.47µM | / | / | 8.2µM | 16.4µM | 4.47µM
CC(=O)c1ccc(-c2ccc(C(=O)NC3CC(C)(C)NC(C)(C)C3)o2)cc1 | / | . | -55.6 | ? | . | /
O=C(NCC(c1ccco1)S(=O)(=O)c1cccs1)c1ccccc1 (stereo unspecified) | / | . | / | ? | ? | /
COc1cc(C2c3c(-c4cc(C)cc(C)c4O)n[nH]c3C(=O)N2CCCO)cc(OC)c1OC (stereo unspecified) | . | . | ? | . | . | .
N#Cc1ccc(CS(=O)(=O)Cc2ccccc2C(F)(F)F)cc1 | / | . | / | / | / | /
COc1cccc(S(=O)(=O)Nc2ccc3sc(C)nc3c2)c1 | . | . | . | 23µM | ? | .
Cc1ccc(S(=O)(=O)/N=C(\N)Nc2nc(C)c3ccccc3n2)cc1 | . | . | . | . | . | .
Cc1cc(C)c(C)c(OCC(=O)NCC2CCCO2)c1 (stereo unspecified) | . | . | . | . | ? | .
Cc1cc(-n2c(C)cc(C(=O)COc3ccccc3[N+](=O)[O-])c2C)no1 | . | . | . | 23.1µM | 16.4µM | .
O=C(NN=C1CCCC1)c1nc(-c2ccccc2)n(-c2ccccc2)n1 | / | . | / | / | / | /
S=C(NCC1CCCO1)NC12CC3CC(CC(C3)C1)C2 (stereo unspecified) | 0.63µM | . | . | . | . | 5µM
Cc1c(C(=O)N2CCOCC2)c(S(=O)(=O)Nc2ccc(OC(F)(F)F)cc2)c(C)n1C | . | . | . | . | ? | .
c1ccc2c(c1)NCC1CCCN21 (stereo unspecified) | . | . | . | 16µM | 21µM | .
CN1CCN(c2ccc(CNC(=O)C3Cc4c(-c5cccc(F)c5)ccnc4O3)cc2)CC1 (stereo unspecified) | / | . | ? | 20.6µM | ? | /
COC(=O)Cn1c(=NC(=O)c2ccc(Cl)s2)sc2cc(F)ccc21 | . | . | . | ? | . | .
